Test results from PubChem BioAssay AID2654 (Johns Hopkins Ion Channel Center, 2010).
Results with a measured potency or affinity are listed apart. Activity calls are given as the source filed them.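 Rule for the calls: active = increase of the KCNQ2 potassium channel current at -35 mV by at least one tested dose; inactive = no tested dose increases that current.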

Each compound was assayed against Potassium voltage-gated channel subfamily KQT member 2 (Rattus norvegicus) (UniProt O88943) (assay: potentiation of rat KCNQ2 current – cell-based, retigabine-insensitive compounds, dose response (AID 2654)). Details: KCNQ2-CHO cells, automated patch clamp current potentiation; at 30 µM (top of the series).
Chain of Potassium voltage-gated channel subfamily KQT member 2 (Rattus norvegicus) (O88943 whole entry, looked up): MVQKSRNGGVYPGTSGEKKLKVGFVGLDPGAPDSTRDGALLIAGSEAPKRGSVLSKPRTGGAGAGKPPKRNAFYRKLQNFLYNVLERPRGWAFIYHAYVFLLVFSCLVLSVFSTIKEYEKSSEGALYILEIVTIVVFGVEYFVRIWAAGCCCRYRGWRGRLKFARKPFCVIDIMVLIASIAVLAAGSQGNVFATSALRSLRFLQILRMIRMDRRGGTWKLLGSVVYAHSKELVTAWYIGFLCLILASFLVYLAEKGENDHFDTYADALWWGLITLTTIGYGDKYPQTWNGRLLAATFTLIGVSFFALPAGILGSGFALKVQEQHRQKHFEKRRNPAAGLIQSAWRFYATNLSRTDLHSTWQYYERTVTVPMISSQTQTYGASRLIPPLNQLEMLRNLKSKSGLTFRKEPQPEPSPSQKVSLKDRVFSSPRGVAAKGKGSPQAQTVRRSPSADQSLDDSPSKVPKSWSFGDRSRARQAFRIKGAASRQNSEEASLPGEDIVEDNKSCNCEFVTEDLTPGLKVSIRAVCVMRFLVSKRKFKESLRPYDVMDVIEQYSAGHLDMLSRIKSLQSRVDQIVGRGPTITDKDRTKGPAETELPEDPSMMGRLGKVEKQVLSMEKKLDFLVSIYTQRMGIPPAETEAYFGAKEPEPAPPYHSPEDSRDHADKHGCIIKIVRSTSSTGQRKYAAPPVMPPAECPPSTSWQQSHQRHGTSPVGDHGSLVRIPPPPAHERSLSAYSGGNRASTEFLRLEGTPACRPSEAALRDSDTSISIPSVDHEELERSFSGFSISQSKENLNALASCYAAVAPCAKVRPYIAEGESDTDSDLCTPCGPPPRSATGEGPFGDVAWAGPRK
For O=C(Nc1cccnc1)Nc1ccc(Cl)cc1Cl, the “potentiation” value was 2.74 (inactive). In the case of Cc1ccc(Cl)cc1NC(=O)Nc1cccnc1, the “potentiation” value is reported as -2.18 (inactive). For COc1ccc(Cl)cc1NC(=S)Nc1cccnc1, the “potentiation” value was 3.47 (inactive). For COc1ccc(NC(=O)Nc2cccnc2)c(OC)c1, the “potentiation” value was -1.24 (inactive). For O=C(Nc1cccnc1)Nc1ccc(Br)cc1Cl, the “potentiation” value was 0.99 (inactive). For S=C(NCc1ccco1)Nc1cccnc1, the “potentiation” value was 7.03 (inactive). Cc1cncc(NC(=O)NCc2ccc(Cl)cc2Cl)c1 was tested, and the “potentiation” value was -19.5 (inactive). For Fc1ccc(NC(=S)Nc2cccnc2)cc1Cl, the “potentiation” value was 12.7 (inactive). Cc1ccc(NC(=O)Nc2cccnc2)c(C)c1 was tested, and the “potentiation” value was 36.1 (inactive). With O=C(Nc1cccnc1)Nc1cc(Cl)cc(Cl)c1 the “potentiation” value was 1.48 (inactive). Cc1ccc(Cl)cc1NC(=S)Nc1cccnc1 was tested, and the “potentiation” value was 8.95 (inactive). With COc1cccc(NC(=S)Nc2cccnc2)c1 the “potentiation” value was 17.9 (inactive). Work on FC(F)(F)c1cccc(NC(=S)Nc2cccnc2)c1 yielded a potentiation of 96.9. For COc1ccc(NC(=S)Nc2cccnc2)c(OC)c1, the “potentiation” value was -8.41 (inactive). With Cc1cc(NC(=O)NCc2ccc(Cl)cc2Cl)cnc1Br the “potentiation” value was -3.54 (inactive). With Cc1c(Cl)cccc1NC(=O)Nc1cccnc1 the potentiation was 102. O=C(NCC(F)(F)F)Nc1cccnc1 was tested, and the “potentiation” value was -1.35 (inactive). In the case of Fc1ccc(NC(=S)Nc2cccnc2)c(F)c1, the “potentiation” value is reported as -38.9 (inactive). In the case of COc1nccc(NC(=O)Nc2cccc(F)c2)n1, the “potentiation” value is reported as -18.8 (inactive). With Cc1ccc(C)c(NC(=O)Nc2cccnc2)c1 the “potentiation” value was 4.05 (inactive). S=C(Nc1ccc(Cl)cc1)Nc1cccnc1 was tested, and the “potentiation” value was 18.5 (inactive). With O=C(NCc1ccc(Cl)cc1Cl)Nc1nccs1 the “potentiation” value was 12.4 (inactive). With CC(CCc1ccccc1)NC(=S)Nc1cccnc1 (configuration not stated) the “potentiation” value was -10.2 (inactive). For Cc1nc(F)ccc1NC(=O)Nc1cccc(F)c1, the “potentiation” value was 13.9 (inactive). In the case of S=C(Nc1cccnc1)NC1CCCc2ccccc21 (configuration not stated), the “potentiation” value is reported as 4.07 (inactive). For Cc1nc(F)ccc1NC(=O)NCc1ccc(Cl)cc1Cl, the “potentiation” value was 0.46 (inactive). Cc1cc(Cl)ccc1NC(=S)Nc1cccnc1 was tested, and the “potentiation” value was -3.35 (inactive).
